High-throughput results: PubChem, several laboratories
In the library only some 3.7% were active in any assay of this set; here they are far more common.
tim23-1 inh: growth inhibitors of tim23-1 mutant yeast, primary screen, luminescence, uHTS; S. cerevisiae tim23-1 growth, BacTiter-Glo luminescence, 24 h; inhibition, % at 20 µM; 330,000 tested, 1.3% active;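 active = growth inhibition of the mutant yeast at or above 50%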;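 note: temperature-sensitive mutant grown at 25 °C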
tim10-1 inh: growth inhibitors of tim10-1 mutant yeast, primary screen, luminescence, uHTS | S. cerevisiae tim10-1 ts strain growth, BacTiter-Glo, 24 h | inhibition, % at 20 µM | 330,000 tested, 2.2% active | AID 463190, 2010;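 active = inhibition of at least 40%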;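 note: mutant grown at 25 °C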
PfHsp90 set2: growth inhibition of PfHsp90-expressing yeast, primary screen, antimalarial PfHsp90 inhibitor project, S. cerevisiae, BacTiter-Glo luminescence, single point, set 2; BacTiter-Glo ATP, 48 h; yeast lacking PDR1 and PDR3 efflux regulators; inhibition, % at 9.4 µM; 310,000 tested, 0.32% active; AID 504621, 2011;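 active = every replicate shows inhibition above about 80%, whatever the replicate mean, limit read from the data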
Rce1 inh: yeast Rce1p protease inhibitors, primary screen, biochemical, fluorescence, cell-free homogeneous; CAAX prenyl protease 2 (Saccharomyces cerevisiae (strain ATCC 204508 / S288c)), Q03530; yeast membranes, quenched prenylated peptide cleavage fluorescence; calls only; 290,000 tested, 0.27% active; AID 2563, 2010;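 active = fall in fluorescence gain of 50% or more versus controls, with final raw signal at or below 3038400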
Target sequence (Q03530 whole entry, looked up): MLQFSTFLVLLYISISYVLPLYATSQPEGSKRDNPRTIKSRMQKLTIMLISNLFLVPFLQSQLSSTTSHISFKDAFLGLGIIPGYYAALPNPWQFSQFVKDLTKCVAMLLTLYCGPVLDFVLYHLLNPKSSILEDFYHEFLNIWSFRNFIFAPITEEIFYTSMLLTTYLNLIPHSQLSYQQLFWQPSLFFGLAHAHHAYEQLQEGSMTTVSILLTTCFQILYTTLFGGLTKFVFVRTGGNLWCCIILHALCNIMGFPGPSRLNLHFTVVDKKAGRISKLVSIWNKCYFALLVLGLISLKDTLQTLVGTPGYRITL
TIM10 inh: growth inhibitors of isogenic TIM10 control yeast, primary screen, counter-screen for tim10-1 yeast inhibitor project, luminescence, uHTS; S. cerevisiae TIM10 strain growth, BacTiter-Glo luminescence, 24 h; inhibition, % at 10 µM; 330,000 tested, 1.4% active; AID 463195, 2010;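 active = inhibition of 40% or more at the single tested concentration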;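 note: wild-type TIM10 isogenic control strain grown at permissive 25 °C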
tim10-1 conf: growth inhibitors of tim10-1 mutant yeast, confirmation, single concentration, luminescence, S. cerevisiae. shares compounds with tim10-1 inh. S. cerevisiae tim10-1 ts strain growth, BacTiter-Glo, 24 h. inhibition, % at 20 µM. 7,400 tested, 56% active. AID 463213, 2010;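 active = inhibition of yeast growth at or above a set limit in either of two repeat tests at 20 µM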;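 note: tim10-1 mutant grown at permissive 25 °C to find synthetic lethal compounds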
Of the large screens only hits and unclear results are named; the others gave an inactive call (follow-up assays come after a bar, where shown); ! = not confirmed by another sample.

Cc1noc(NS(=O)(=O)c2ccc(NC(=O)Nc3ccc(Cl)c(Cl)c3)cc2)c1C	tim10-1 inh 46.3 | tim10-1 conf 38.0
COc1cc(OC)c(C(=O)O/N=C(\N)c2cccc(C)c2)cc1OC	tim10-1 inh 48 | tim10-1 conf 41
Cc1ccc(C(=O)O/N=C(\N)c2ccc(Br)cc2)cc1	none
CCOCCCNC(=O)C(c1ccccc1)N(Cc1ccc2c(c1)OCO2)C(=O)c1ccccc1O (configuration not stated)	none
Cc1nn(-c2ccc(Cl)cc2)c(=O)c2ccccc12	none
CCc1nnc(NS(=O)(=O)c2ccc(Nc3ccc([N+](=O)[O-])c4nonc34)cc2)s1	none
COc1ccc(OC)c(N/C(C)=C/C(=O)c2ccc(Br)cc2)c1	none
Cn1cnc2cc(NC(=O)c3ccco3)ccc21	none
O=C(Nc1ccc(C(=O)N2CCN(c3ccccn3)CC2)cc1)c1ccc(Br)o1	tim10-1 inh 46 | tim10-1 conf inactive
NS(=O)(=O)c1ccc(NC(=O)c2cccc(Cl)c2)cc1	none
CC12CCC(C/C1=N/NC(=O)Nc1ccccc1)C2(C)C (configuration not stated)	none
Cc1nc2scc(C)n2c(=O)c1S(=O)(=O)Nc1ccc(N2CCOCC2)c(Cl)c1	none
C/C(=N/Nc1nc(C)cc(-c2ccccc2)n1)c1ccco1	tim10-1 inh 41 | tim10-1 conf inactive
S=C(NCCc1ccc(Cl)cc1)NCc1ccco1	none
O=C(COC(=O)Cc1ccccc1F)Nc1cc(S(=O)(=O)N2CCOCC2)ccc1N1CCCC1	none
Cc1ccc(OC(=O)c2ccc([N+](=O)[O-])cc2Cl)cn1	tim10-1 inh 43 | tim10-1 conf inactive
Cc1ccc(NC(=O)C(C)Sc2nnc(C)n2C2CC2)cc1S(=O)(=O)N1CCOCC1 (configuration not stated)	none (no result: Rce1 inh)
COc1ccc(OC)c(/C=C/C(=O)N2C(=O)c3cccc(N)c3C2=O)c1	tim10-1 inh 42.3 | tim10-1 conf 31.5
Cc1ccsc1C1NC(=O)c2c(sc3c2CCCC3)N1 (configuration not stated)	tim10-1 inh 48 | tim10-1 conf 35
COc1ccc(NS(=O)(=O)c2cccc(-c3n[nH]c(=S)n3Cc3ccccc3)c2)cc1	none
COc1ccc(-c2cnn3c4c(c(C)nc23)CCN4C(C)C)cc1OC	tim10-1 inh 43 | tim10-1 conf inactive
Cc1ccc2cc(CN(CC3CCCO3)C(=S)Nc3ccccc3)c(=O)[nH]c2c1 (configuration not stated)	tim10-1 inh 44 | tim10-1 conf inactive
CN(C(=O)COC(=O)/C=C/c1cn(-c2ccccc2)nc1-c1ccc2c(c1)OCCO2)C1CCS(=O)(=O)C1 (configuration not stated)	none
Cc1ccc(C(C)C)c(OCC(=O)Nn2c(C)nc3ccccc3c2=O)c1	tim10-1 inh 47 | tim10-1 conf inactive
CC1(C)c2[nH]c3ccccc3c2C[C@@H]2C(=O)N(Cc3ccccc3Cl)C(=O)N21	none
Cc1ccc(NC(=S)Nc2cccc3ccccc23)cc1F	tim10-1 inh 49 | tim10-1 conf inactive
Cc1nc(NC(=O)CSc2cc(C)c3ccccc3n2)c(Cl)cc1Cl	tim10-1 inh 41 | tim10-1 conf inactive
CCN(CC)CCN(C(=O)c1cc2ccccc2cc1OC)c1nc2ccc(F)cc2s1	tim10-1 inh 57, Rce1 inh active | tim10-1 conf inactive
CC(C)(Oc1ccc(Cl)cc1)C(=O)O/N=C(\N)c1ccncc1	tim10-1 inh 47.2 | tim10-1 conf inactive
COc1ccc(-n2c(SCC(=O)Nc3ccc4c(c3)OCO4)nc3ccccc3c2=O)cc1	tim10-1 inh 40 (no result: PfHsp90 set2) | tim10-1 conf inactive
COC(=O)CSC(C)C(=O)Nc1nnc(C(C)C)s1 (configuration not stated)	none
Cc1ccc(NC(=S)NNC(=O)CSc2nc3ccccc3c(=O)n2-c2ccc(C)cc2)cc1	tim10-1 inh 57 | tim10-1 conf 34
CC(=O)C1=C(c2ccccc2)OC(N)=C(C#N)C1c1ccccc1C (configuration not stated)	tim10-1 inh 45 | tim10-1 conf inactive
COCCNC(=O)c1c(N)n(/N=C/c2ccc(F)cc2)c2nc3ccccc3nc12	none (no result: PfHsp90 set2)
CCOc1cc(C2NC(=O)CCC2[N+](=O)[O-])cc(Br)c1OC (configuration not stated)	none
CC1(C)Cc2nc3sc(C(N)=O)c(N)c3cc2CO1	none
O=C(Nc1ccccc1-c1ccccc1)C1CCCC1	none
C[N+]1=C(/C=C/Nc2ccccc2Cl)C(C)(C)c2ccccc21	none
O=[N+]([O-])c1cccnc1S(=O)(=O)c1ccccc1	none
COc1cc(NC(=O)c2cc(-c3ccccc3Cl)on2)cc(OC)c1OC	tim10-1 inh 45 | tim10-1 conf inactive
CN(C)CC/C=C1/c2ccccc2Sc2ccc(Cl)cc21	tim10-1 inh 40.5! | tim10-1 conf inactive
S=C(NCCc1ccc(Cl)cc1)NC1CCCC1	tim10-1 inh 43.1 (no result: Rce1 inh) | tim10-1 conf inactive
c1ccc(-c2nnc3ccc(N4CCCC4)nn23)cc1	none
COC(CN(C(=O)CCl)C(C(=O)NC1CCCCC1)c1ccccc1C)OC (configuration not stated)	tim10-1 inh 43.3 | tim10-1 conf 32.1
CC(OC(=O)CC1CC2CCC1C2)C(=O)Nc1ccc(C(N)=O)cc1 (configuration not stated)	none (no result: Rce1 inh)
COc1cccc(NC(=S)N/N=C2\CC3CCC2(C)C3(C)C)c1 (configuration not stated)	tim10-1 inh 41 | tim10-1 conf 31
CCc1ccc(/C=C2\Oc3cc(OS(C)(=O)=O)ccc3C2=O)cc1	tim10-1 inh 40 | tim10-1 conf inactive
O=C(CCCN1C(=O)c2cccnc2Oc2ccc(Cl)cc21)N1CCCCC1	none
O=C(Nc1nnc(C2CC2)s1)c1ccco1	none
O=C(CNCc1cccs1)Nc1ccc(OC(F)(F)F)cc1	none
CCC(CO)Nc1nc2ccc(Cl)cc2c2ccccc12 (configuration not stated)	tim10-1 inh 53 | tim10-1 conf 39
CNc1sc(C(=O)c2ccccc2F)c(N)c1-c1nc2ccccc2s1	tim10-1 inh 46 (no result: PfHsp90 set2) | tim10-1 conf 35
CCC(Oc1ccccc1)C(=O)N1CCN(S(=O)(=O)c2ccccc2)CC1 (configuration not stated)	none (no result: Rce1 inh)
CCN(CC)CCN(C(=O)c1cc2ccccc2cc1OC)c1nc2ccc(OC)cc2s1	tim10-1 inh 56 | tim10-1 conf inactive
